CF NFkB block = inhibitors of PAF-induced NF-kB signaling, primary screen, cell-based, GFP fluorescence, uHTS. 360,000 compounds, 0.86% hits. KKLEB NF-kB-GFP reporter, GFP fluorescence overnight. inhibition, % at 5 µM;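 active means at least 50% inhibition at 5 µM, scaled per plate between neutral and stimulator controls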;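 further: PAF is a Pseudomonas aeruginosa culture filtrate used as stimulus; plate controls were PAF-stimulated DMSO wells for no effect and unstimulated DMSO wells for full effect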
KKLEB cytotox = cytotoxicity in KKLEB CF airway cells, primary screen, cytotoxicity control for CF NF-kB inhibitor project, cell-based, uHTS, fluorescence assay plates; activity change (cytotoxicity), % at 5 µM; KKLEB CF airway cells viability, ATPlite luminescence, overnight; active compounds read low; cells stimulated with P. aeruginosa culture filtrate; 360,000 compounds, 0.36% hits; AID 602141, 2011;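 active means corrected activity change at or below -50% at 5 µM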
MITF TRPM1 inh = inhibitors of MITF-dependent TRPM1 promoter reporter, primary screen, cell-based, SK-MEL-5, single point, luciferase | SK-MEL-5 TRPM1 promoter luciferase, 24 h | inhibition, % at 12.5 µM | 330,000 compounds, 0.83% hits;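 active means mean inhibition across replicates of 60% or more, whatever share of single replicates reaches that level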
HIF-2a block = HIF-2a reporter inhibitors, primary screen, luminescence, 786-0 RCC cells. inhibition, % at 18.8 µM. 360,000 compounds, 0.72% hits. AID 624352, 2012. 786-0 RCC cells HIF-2a reporter, luciferase luminescence, overnight;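 active means inhibition of the luminescence signal of 40% or more relative to plate controls, in a single-dose primary screen at 18.75 µM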
Shn3 3UTR inh = reduction of Shn3 3'UTR firefly luciferase signal, primary screen, Schnurri-3 inhibitor project, cell-based, Clone20 osteoblasts, set 2. Clone20 osteoblast Shn3 3'UTR firefly luciferase, 24 h. 360,000 compounds, 0.52% hits. inhibition, % at 12.5 µM;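 active means mean inhibition of at least 75% with every replicate also reaching 75%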;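 further: 0% = median of neutral control wells and 100% = pilot-screen positive control compound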
Peg3 prom inh = Peg3 promoter-driven luciferase inhibitors, primary screen, cell-based, HeLa, luciferase luminescence; HeLa PEG-Prom luciferase reporter, overnight; inhibition, % at 20 µM; 360,000 compounds, 1.7% hits; AID 588405, 2011;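 active means inhibition of at least 50% at 20 µM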
* marks the source's active call; other numbers are inactive results; x = no result shown. Only some compounds are listed: those with a hit (about 2.8% of all), similar ones and a draw of the others.

SMILES	CF NFkB block	KKLEB cytotox	MITF TRPM1 inh	HIF-2a block	Shn3 3UTR inh	Peg3 prom inh
Cc1cc(=O)oc2c(C)c(OCC(=O)N3CCN(Cc4ccccc4)CC3)ccc12	6	-8	-4	-13	1	9
O=[N+]([O-])c1c(Cl)c(Cl)c(Cl)c(Cl)c1Cl	-4	-13	9	7	7	9
COC(=O)C1=C(c2ccc(OCc3ccccc3)cc2)C[C@@H]2CC[C@H]1N2C(=O)NCCN1CCOCC1	-6	-10	1	0	-1	11
c1ccc2c(c1)CNCc1cnnn1-2	-6	10	-4	-3	2	-14
Clc1ccc2sc(C3CCNCC3)nc2c1	2	6	-49	-89	-46	-80
CN1CCCC1c1ccc(=O)[nH]c1 (stereo not drawn)	4	2	5	7	4	7
O=c1[nH]c2ccccc2n1C1CCN(C(c2ccnc3ccccc23)c2nnnn2-c2ccc3c(c2)OCCO3)CC1 (stereo not drawn)	77*	-70*	x	-19	3	62*
CCOC(=O)C1C(=O)NC2(C)CC1c1cc(OC)ccc1O2 (stereo not drawn)	9	7	2	4	89*	16
CCC(c1nnnn1Cc1ccccc1)N1CCC(n2c(=O)[nH]c3ccccc32)CC1 (stereo not drawn)	99*	-71*	x	-23	32	75*
CC(=O)OC1C(O)C(C)OC(OC2C(OC(=O)C3CCC4C(C3)OC3(CC(OC(=O)/C=C/c5ccccc5)C(C)CO3)C43CO3)OC(C)C(O)C2OC(C)=O)C1O (stereo not drawn)	90*	-23	87*	65*	96*	93*
Cc1nc2ccccc2c(=O)n1-c1cc([N+](=O)[O-])cc([N+](=O)[O-])c1	-4	4	45	4	10	3
CCN(CC)S(=O)(=O)c1ccc(NN=C(C#N)C#N)cc1	67*	5	-6	3	-3	6
CCOC(=O)C1=C(NC(=S)NC(=O)c2ccccc2)c2ccccc2CC12CCCC2	16	-1	2	0	50	50*
COC(=O)C1=C(c2cccc(OCc3ccccc3)c2)C[C@@H]2CC[C@H]1N2C(=O)NCCN1CCOCC1	-10	-1	4	1	-5	23
N=C1c2ccccc2CN1NC(=O)c1ccco1	-12	10	-3	6	-4	-3
CC1=C(N2CC2)C(=O)C(CO)=C(N2CC2)C1=O	97*	-104*	106*	89*	96*	100*
CCN(CC)C(=O)c1ccc(NC(=O)CN2CCc3cc(OC)c(OC)cc3C2)cc1	1	-18	6	11	21	8
Cc1cccc(C)c1-n1nnnc1C(CCc1ccccc1)N1CCC(n2c(=O)[nH]c3ccccc32)CC1 (stereo not drawn)	48	-18	x	0	16	98*
CS(=O)(=O)NNP(=O)(NNS(C)(=O)=O)NC(=O)c1ccccc1	-13	9	-5	-4	4	4
CCN1C(=O)/C(=C/c2ccc(N(CC)CC)cc2OC)C(=O)NC1=S	36	-8	2	27	7	90*
NC(N)=Nc1ccc2[nH]c3c(c2c1)C[C@@]1(O)[C@H]2Cc4ccc(O)c5c4[C@@]1(CCN2CC1CC1)[C@H]3O5	-24	-2	4	16	-23	-4
Nc1ccccc1C(=O)OCCc1ccccc1	-24	-4	-83	-205	-38	-302
COc1ccc(C(CNC(=O)c2ccc3c(c2)CCC3)N(C)C)cc1 (stereo not drawn)	-20	-1	4	-17	5	4
CSCCC(c1nnnn1-c1ccc2c(c1)OCCO2)N1CCC2(CC1)C(=O)NCN2c1ccccc1 (stereo not drawn)	0	-3	x	11	5	30
COC1=C(C)C(=O)C2=C(C1=O)C(CO)N1C(C#N)C3CC4C(C1C2N1CCOC41)N3C (stereo not drawn)	88*	-23	76*	30	-6	95*
SMILES	CF NFkB block	KKLEB cytotox	MITF TRPM1 inh	HIF-2a block	Shn3 3UTR inh	Peg3 prom inh
COc1cc(C=C2C(=O)NC(=O)NC2=O)ccc1OCc1ccc([N+](=O)[O-])cc1	-24	-2	-67	-203	-54	-248
CC[n+]1c(/C=C/N(C)c2ccccc2)sc2ccc(Cl)cc21	27	-45	67*	0	92*	35
C#CCOC(=O)C1=CCCN(C)C1	-6	-6	6	-1	-11	3
Cc1cccc(-n2c(/C=C/c3ccc([N+](=O)[O-])o3)nc3ccccc3c2=O)c1	-6	12	86*	20	-47	86*
CCOc1ccc(-c2cc(C)[n+](CCc3ccc(OC)c(OC)c3)c(-c3ccc(OCC)cc3)c2)cc1	14	-16	97*	-10	19	59*
c1ccc(CCCN2CCN(CCOC(c3ccccc3)c3ccccc3)CC2)cc1	-4	-9	-23	-5	-5	26
Cc1cccc(C)c1-n1nnnc1C(c1cc2ccccc2o1)N1CCC(n2c(=O)[nH]c3ccccc32)CC1 (stereo not drawn)	25	-4	x	-41	96*	102*
CC12CCC3C(CC=C4CC(O)CCC43C)C1C/C(=C\c1ccccc1F)C2=O (stereo not drawn)	40	-29	-17	-15	4	51*
O=C(c1cc(Cl)cc(Cl)c1)N1Cc2ccccc2-n2nncc2C1	-15	-8	x	1	-3	0
Cc1ccc(S(=O)(=O)NP(=O)(Oc2ccccc2)Oc2ccccc2)cc1	7	-2	4	-2	-7	4
O=C1NCN(c2ccccc2)C12CCN(C(c1ccccc1OC(F)(F)F)c1nnnn1Cc1ccccc1)CC2 (stereo not drawn)	39	-26	x	-10	21	91*

High-throughput results (PubChem BioAssay)
